Compound activity: PubChem BioAssay, several laboratories
pPAFAH FP inh: pPAFAH (human) enzyme inhibition; Q13093; recombinant pPAFAH, FP-rhodamine probe fluorescence polarization; inhibition, % at 3.39 µM; 330,000 tested, 1.5% active; AID 463082;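 active means inhibition above the mean inhibition across the screen plus 3 SD, cut at about 25% in these data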;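 further: inhibitors block binding of the rhodamine activity-based probe so polarization drops; 0% = enzyme with DMSO and 100% = wells lacking pPAFAH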
Target sequence (Q13093 whole entry, looked up): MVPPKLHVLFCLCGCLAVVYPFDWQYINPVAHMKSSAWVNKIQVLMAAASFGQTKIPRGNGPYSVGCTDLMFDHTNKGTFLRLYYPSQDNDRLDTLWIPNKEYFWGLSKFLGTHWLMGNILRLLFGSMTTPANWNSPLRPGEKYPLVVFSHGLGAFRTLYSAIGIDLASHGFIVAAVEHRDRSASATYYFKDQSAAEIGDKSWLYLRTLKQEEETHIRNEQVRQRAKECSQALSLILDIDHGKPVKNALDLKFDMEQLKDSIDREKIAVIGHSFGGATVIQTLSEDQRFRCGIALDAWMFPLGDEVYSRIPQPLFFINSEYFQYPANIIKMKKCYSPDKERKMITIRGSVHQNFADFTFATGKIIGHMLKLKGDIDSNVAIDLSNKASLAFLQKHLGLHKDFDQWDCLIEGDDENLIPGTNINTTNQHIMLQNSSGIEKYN
PAFAH1B2 FP inh: PAFAH1B2 (human) inhibition | AID 492953 | inhibition, % at 3.39 µM | recombinant PAFAH1B2, FP-rhodamine activity probe, fluorescence polarization | 340,000 tested, 1.2% active | P68402;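 active means inhibition above the mean of all tested compounds plus 3 SD, cut at about 24% in these data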;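 further: 0% = enzyme with DMSO and 100% = wells lacking PAFAH1B2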
PAFAH2 FP inh: PAFAH2 (human) inhibition | Q99487 | recombinant PAFAH2, FP-rhodamine activity probe, fluorescence polarization | inhibition, % at 3.39 µM | 340,000 tested, 0.99% active | AID 492956;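 active means inhibition above the mean over all tested compounds plus 3 SD, cut at about 30% in these data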;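 further: inhibitors block probe labeling of enzyme so polarization drops; 0% = enzyme with DMSO and 100% = wells lacking PAFAH2 protein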
PAFAH1B3 inh: blocks human PAF acetylhydrolase 1B catalytic subunit 3; recombinant PAFAH1B3, FP-rhodamine probe, fluorescence polarization; Q15102; 340,000 tested, 0.28% active; AID 492972; inhibition, % at 3.39 µM;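 active means inhibition above the screen-wide average of all tested compounds plus 3 SD, cut at about 25% in these data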;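 further: 0% = enzyme with DMSO only and 100% = wells lacking PAFAH1B3 protein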
DSG3 Ab inh: human desmoglein-3 autoantibody binding inhibition | 310,000 tested, 0.48% active | DSG3-coupled beads, scFv-anti-DSG3-GFP binding, flow cytometry; hits give low values | binding (percent of control), % at 10 µM;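 active means binding more than 3 SD below its plate's average and above zero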;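 further: hits lower antibody fragment binding to DSG3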
PfM18AAP inh-1: PfM18AAP enzyme inhibition | recombinant PfM18AAP, H-Glu-NHMec fluorogenic cleavage | inhibition, % at 7.35 µM | 290,000 tested, 1.2% active;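 active means inhibition above the campaign mean inhibition over all tested compounds plus 3 SD, cut at about 28% in these data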;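 further: 0% = plate median of test compound wells and 100% = 2 mM ZnCl2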
PfM18AAP inh-2: confirmation of Plasmodium falciparum M18 aspartyl aminopeptidase inhibitors. shares compounds with PfM18AAP inh-1. recombinant PfM18AAP, H-Glu-NHMec fluorogenic cleavage. inhibition, % at 7.35 µM. 2,400 tested, 28% active. AID 2170;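 active means mean inhibition over replicate wells above the hit cutoff set for the earlier primary screen, cut at about 29% in these data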;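 further: 0% = median of test compound wells and 100% = 2 mM ZnCl2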
CTSL1 confirm: counter-screen for PFM18AAP inhibitors: confirmation of human cathepsin L inhibitors; shares compounds with PfM18AAP inh-1; purified cathepsin L1, Z-Leu-Arg-MCA fluorescence; inhibition, % at 5.96 µM; 2,400 tested, under 10 active; AID 2178;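 active means average inhibition across replicates above the hit cutoff set in the earlier primary screen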;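 further: 0% = median of test compound wells and 100% = Z-Phe-Ala-diazomethylketone 1 µM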
Numbers without * were called inactive; ? = inconclusive; . = not tested or not shown. Rows were chosen to be rich in hits. Some 3.8% of all compounds tested hit in one or more screens of this group.

SMILES	pPAFAH FP inh	PAFAH1B2 FP inh	PAFAH2 FP inh	PAFAH1B3 inh	DSG3 Ab inh	PfM18AAP inh-1	PfM18AAP inh-2	CTSL1 confirm
COc1ccccc1CNC(=O)COC(=O)c1cc(=O)[nH]c2ccccc12	2.4	2.2	5.1	2.4	?	.	.	.
COc1ccccc1-n1c(CNC(=O)c2cccs2)n[nH]c1=S	7.3	4.1	4.8	3.6	106.6	36.5*	-10.5	-7.1
COc1ccccc1N1CCN(Cc2cc3c(cc2[N+](=O)[O-])OCO3)CC1	1.6	4.8	-3.2	-8.4	99.8	31.8*	-24.8	3.8
CC(=O)c1sc2nsc(SCCN3CCOCC3)c2c1N	2.9	.	.	.	98.9	59.8*	9.7	0.1
COC(=O)c1cc([N+](=O)[O-])c(C)c(C)n1	.	.	.	.	104.5	.	.	.
CN(CC(=O)NCc1ccco1)C(=O)C1CC(=O)N(c2ccc3c(c2)OCCO3)C1 (configuration not stated)	0.7	-2.5	-1.0	4.1	108.4	.	.	.
O=C(CSc1ccc2nnc(CCNC(=O)c3ccccc3)n2n1)NCc1ccc(F)cc1	5.3	2.0	4.0	7.2	109.0	0.7	.	.
O=C(O)c1ccc(S(=O)(=O)c2ccc3c(c2)C(=O)N(c2ccc(O)cc2)C3=O)cc1	11.4	4.0	1.6	2.0	93.4	33.4*	-49.2	-0.9
Clc1ccc(NCn2cncn2)nc1	-0.1	-4.2	8.8	11.7	.	78.5*	63.5*	4.1
O=C(Nc1cc(S(=O)(=O)N2CCCCC2)ccc1N1CCOCC1)c1ccc(F)cc1	.	6.4	1.4	15.5	100.4	.	.	.
COc1ccc(-c2cc(-c3ccccc3)nc(NN)n2)cc1OC	-0.9	4.0	-0.7	2.1	95.2	33.8*	5.3	3.0
CCCn1nnc(NC(=O)COc2ccc(Cl)cc2)n1	-0.8	3.1	3.0	8.2	95.5	8.0	.	.
O=C1C2C3C=CC(CC3)C2C(=O)N1/N=C/c1ccc(O)c(O)c1 (configuration not stated)	5.1	13.9	12.5	6.7	101.4	53.7*	44.6*	-0.9
O=C(Nc1ccccc1Cl)c1cc2ccccc2o/c1=N\O	-2.7	2.7	-2.2	7.7	97.4	36.9*	18.6	1.0
O=C(COC(=O)c1ccc(O)cc1)Nc1cc(S(=O)(=O)N2CCCCCC2)ccc1Cl	.	.	.	.	103.6	.	.	.
O=[N+]([O-])/C(C(Cl)=C(Cl)Cl)=C(\Nc1ccc(F)cc1)n1cncn1	-1.1	.	.	.	.	80.6*	79.3*	7.5
C[C@]12CC[C@@H]3c4ccc(O)cc4CC[C@H]3[C@@H]1C[C@@H](O)[C@@H]2O	1.5	-2.3	-2.0	13.8	93.8	2.3	.	.
COCCCn1c(C)cc(C(=O)CN2c3cccc4cccc(c34)S2(=O)=O)c1C	2.2	2.3	7.6	1.1	99.7	.	.	.
CC1=C(C(=O)N(C)C)CC(CC(=O)NC(c2ccccc2)c2ccccc2)C(=O)N1CCCN1CCCC1=O (configuration not stated)	.	.	.	.	110.6	.	.	.
CCN1CCN(C(=S)c2ccc(Cl)c(Cl)c2)CC1	3.4	0.6	3.5	7.9	97.7	45.0*	5.6	-0.3
CC(C)CC1CC(C)(c2csc(NNC(=O)c3ccccc3)n2)OC1=O (configuration not stated)	4.0	3.8	7.2	8.1	99.1	33.2*	-9.7	-0.8
CC(=O)Nc1ccc(NC(=O)COC(=O)c2ccco2)cc1	2.3	-2.8	3.2	7.3	106.8	3.0	.	.
COc1cc(/C=N/NC(=S)Nc2cccc(S(=O)(=O)N(C)C)c2)cc(OC)c1O	8.9	4.8	3.1	4.2	101.2	43.1*	25.9	-1.4
O=C(NCc1cccnc1)NC1(C(F)(F)F)Oc2ccccc2O1	-1.1	9.0	18.5	6.3	102.0	55.3*	-2.4	4.2
CCNC(=S)NNC(=O)c1ccoc1C	-0.2	2.6	-8.6	1.3	.	33.1*	-16.3	4.4
COCCCNC(=S)NNC(=O)c1ccc2c(c1)OCO2	0.0	-9.1	1.3	4.4	106.0	35.2*	13.7	-1.1
